Screens from PubChem.
NS3h inh CB – hepatitis C NS3 helicase inhibition, primary screen. NS3h Cy5-dT15 DNA binding, fluorescence polarization. inhibition, % at 100 µM. 16,000 tested, 1.6% active. AID 687043;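 active means inhibition above the average over every tested compound plus 3 SD, cut at about 40% in these data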
Cy5 interf NS3h – counter-screen for HCV NS3 helicase inhibitors: fluorescence interference; fluorescence interference ratio at 100 µM; 16,000 tested, 6% active; Cy5-dT15 DNA with NS3h; actives lie on both sides; signal over control mean, under 1 quenches;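 active means compound fluorescence over control fluorescence at most 0.8, a quencher, or at least a set upper limit, an enhancer; inactive means ratio between 0.8 and the set upper limit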
* = called active by the depositor. Hits are enriched below; roughly 6.9% of the tested compounds scored in any of these assays.

SMILES	NS3h inh CB	Cy5 interf NS3h
CCCS(=O)(=O)c1c(S(=O)(=O)CCC)c2c(N)cccn2c1C(=O)c1ccc(OC)cc1	18	0.66*
CS(=O)(=O)c1ccc2nc(NC(=O)c3ccccc3)sc2c1	13	1.1
O=C(Nc1ccc2nn(-c3ccccc3)nc2c1)c1cccc(F)c1	-20	0.94
Cc1ccc2[nH]c(O)c(N=NC(=O)COc3ccccc3)c2c1Br	11	0.86
CC(CCC(=O)Nc1nc2ccccc2s1)CC(=O)Nc1nc2ccccc2s1 (stereo not given)	7	0.98
COC(=O)c1ccc(C(=O)OC)c(NC(=O)c2cccc(OC)c2)c1	12	1
COc1cc(/C=N\n2cnnc2)cc(OC)c1O	1	0.67*
Cc1cccc(N2C(=O)c3ccc(C(=O)Nc4cccc(O)c4)cc3C2=O)c1C	10	1
Cc1ccccc1/C=N\N=C1\NC(=O)C(Cc2cccc([N+](=O)[O-])c2)S1 (stereo not given)	15	1.3*
COc1cc(/C=C2/SC(=S)N(c3ccccc3)C2=O)ccc1OC(=O)c1cccc(C)c1	0	0.67*
COc1cc(OC)cc(C(=O)O/N=C(/c2ccncc2)c2ccc([N+](=O)[O-])cc2)c1	12	0.61*
CC(=O)CC(=O)Nc1ccn(-c2ccccc2)n1	-1	1
Cc1nc2ccccc2n1S(=O)(=O)c1ccc(Br)cc1	-2	0.98
CCN1C(=O)/C(=C\c2cccc(OCc3cccc4ccccc34)c2)SC1=S	-1	1.1
CCC1(C)C2(C#N)C(N)=NC(OC)(OC)C12C#N (stereo not given)	1	0.96
O=C(Nc1ccc(-c2cnc(-c3ccc(NC(=O)c4ccccc4Cl)cc3)nc2)cc1)c1ccccc1Cl	16	0.72*
Cc1ccc(S(=O)(=O)N2CCC(=O)C(C)C2)cc1 (stereo not given)	17	0.74*
CCOC(=O)c1c(NC(=O)COc2c(C)cc(C)cc2C)sc(C(=O)Nc2ccccc2)c1C	3	0.96
CCOc1ccc(N2C(=O)CC(C(C)c3ccccc3)C2=O)cc1 (stereo not given)	4	0.92
COc1ccc2c(=O)cc(C(F)(F)C(F)F)oc2c1	13	1.1
Cc1cccc(C(=O)Nc2ccc(C(=O)/C=C/c3ccncc3)cc2)c1	-5	0.74*
O=C1/C(=C/c2cccc([N+](=O)[O-])c2)SC(=S)N1C1CCS(=O)(=O)C1 (stereo not given)	15	0.35*
CC(C)CC(=O)NS(=O)(=O)c1ccc(NC(=O)c2ccccc2)cc1	-5	1
COc1ccccc1/C=C1\SC(=S)N(c2ccc(F)cc2)C1=O	-1	1
CCSc1nnc(NC(=O)c2ccc(Br)o2)s1	10	0.77*
SMILES	NS3h inh CB	Cy5 interf NS3h
COc1cc(C(=O)Nc2ccc3oc(-c4ccc5ccccc5c4)nc3c2)cc(OC)c1OC	22	0.72*
Cc1cc(=O)[nH]c(SCCc2ccccc2)n1	-4	0.97
CCOC(=O)COc1ccc(/C=C2\C(=O)NN(c3ccc(Cl)c(Cl)c3)C2=O)cc1OC	18	0.8*
COCCOC(=O)C1=C(C)NC(=O)NC1c1ccc(-c2cc(Cl)ccc2Cl)o1 (stereo not given)	2	0.96
COc1cc(/C=C/c2[nH]c(=O)[nH]c(=O)c2[N+](=O)[O-])cc(Br)c1OCc1ccccc1	13	1.1
Cc1csc(Nc2ccccc2)[n+]1CCO	4	1.2*
CN1CCN(C(=O)c2cnn3c2NC(c2ccc(Br)cc2)CC3C(F)(F)F)CC1 (stereo not given)	2	1
COc1ccc(C2CC(C(F)(F)F)n3nc(C(=O)O)cc3N2)cc1OC (stereo not given)	-1	0.65*
COc1ccccc1N1C(=O)NC(=O)C(=Cc2cc(OC)c(O)c([N+](=O)[O-])c2)C1=O	34	0.87
Cc1ccccc1-c1cc2nc(C)c(Cl)c(=O)n2[nH]1	-1	1
S=C(NNc1nc2ccccc2s1)NC1CCCCC1	17	0.74*
CCOc1ccc(C2=C/C(=C/c3ccc(C)o3)C(=O)O2)cc1	4	0.96
Cc1ccc(-c2nc3cc(Cl)ccc3o2)cc1NC(=O)/C=C/c1cccc([N+](=O)[O-])c1	5	1
COc1cc(NC(=O)COc2ccc(Cl)cc2Br)c(OC)cc1Cl	1	1.1
O=C(Nc1ccc(NC(=O)c2ccc(-c3ccc(F)cc3)o2)cc1)c1ccco1	12	1.2
COc1ccc(OC)c(C(=O)c2c(C)oc3ccc(O)cc23)c1	10	0.97
CCN(CC)c1ccc(/C=N/NC(N)=O)cc1	5	1.1
O=C(Nc1cccc(NC(=S)NC(=O)c2ccco2)c1)c1cccc(Cl)c1	-6	1.1
O=C(NCCN1CCN(C(=O)c2ccc([N+](=O)[O-])cc2)CC1)C(=O)Nc1ccc(Cl)cc1	5	0.96
CCc1ccc(OCC(=O)Nc2ccc(-c3nc4ccccc4s3)c(O)c2)cc1	1	1.1
O=C1/C(=C\c2ccc(I)cc2)SC(=S)N1c1cccc(Cl)c1	8	1.1
Cc1ccc(C(=O)O/N=C(/N)c2cccnc2)cc1[N+](=O)[O-]	7	0.66*
O=C(NCCc1ccccc1)c1nn2c(c1Br)NC(c1cccs1)CC2C(F)(F)F (stereo not given)	4	0.54*
O=C(NCCO)C(=O)Nc1ccc(F)cc1	-14	0.97
COc1ccc(Br)cc1CN1CCN(S(C)(=O)=O)CC1	8	0.67*
SMILES	NS3h inh CB	Cy5 interf NS3h
O=C(c1cc(F)c(F)cc1Cl)N1CCN(c2ccc([N+](=O)[O-])c(N3CCCC3)c2)CC1	27	0.67*
Cn1cnnc1SCC(=O)c1ccccc1	6	1.2
CCOC(=O)Cc1csc(NC(=O)COc2ccc(-c3ccccc3)cc2)n1	13	0.78*
Cc1cc(C)cc(N2C(=O)NC(=O)/C(=C\c3ccccc3C)C2=O)c1	-11	1.1
COc1ccc(C(O)=C2C(=O)C(=O)N(CCc3ccccc3)C2c2ccccc2F)cc1 (stereo not given)	6	1.1
O=C(NCC1CCCO1)c1nn2c(c1Br)NC(c1cccs1)CC2C(F)(F)F (stereo not given)	0	0.99
Cc1ccc(N2C(=O)CC(N3CCN(Cc4ccccc4)CC3)C2=O)cc1 (stereo not given)	-1	1
O=C(CN1C(=O)/C(=C/c2cccc(Br)c2)SC1=S)Nc1cccc(C(=O)O)c1	39	0.76*
O=C(Nc1ccc(-c2nc3ccccc3o2)c(O)c1)c1ccc(-c2cccc([N+](=O)[O-])c2)o1	-26	0.77*
CC(C)N=C1NS(=O)(=O)c2cc([N+](=O)[O-])ccc21	-4	1
CC(=O)Nc1ccc2oc(-c3cccc(Cl)c3)nc2c1	-20	1.2*
CC12c3ccccc3C(C)(c3ccccc31)C1C(=O)NC(=O)C12 (stereo not given)	29	1.1
Cc1ccc(S(=O)(=O)N2CCN(Cc3ccccc3)CC2)cc1[N+](=O)[O-]	2	0.98
CN(Cc1ccccc1)C(=O)c1cc(Cl)ccc1Cl	7	1
COc1ccccc1N1CCN(C(=O)c2c(Cl)cccc2Cl)CC1	2	1
CN(C1=NS(=O)(=O)c2cc([N+](=O)[O-])ccc21)c1ccccc1	-2	0.89
COc1ccc(/C=C/C(=O)N2CCOCC2)cc1OC	12	0.63*
O=C(CSc1nc2ccccc2[nH]1)OCc1ccccc1	6	1
O=C(NCCNc1ccc([N+](=O)[O-])cc1)c1cccc(Br)c1	20	1
O=C(c1cc(Cl)ccc1Cl)N1CCN(c2ccccc2)CC1	5	0.61*
COc1cc(/C=C2\SC(=S)N(C(CCC(=O)O)C(=O)O)C2=O)ccc1O (stereo not given)	5	1.1
O=C(c1ccccc1Cl)N1CCN(c2c(Cl)cccc2[N+](=O)[O-])CC1	15	0.95
CCOC(=O)c1ccc(NC(=O)CN(c2ccc(OCC)cc2)S(=O)(=O)c2ccc(SC)cc2)cc1	8	1
